Assay outcomes from PubChem.
Shown are actives, neighbours in structure and some others; about 1.5% of the full set was active somewhere.
GALK inh – inhibitors of human galactokinase. P51570. Purified GALK, Kinase-Glo residual ATP luminescence. Potency, µM (titrated, usually from 57.5 µM), actives largely listed as inhibitors. actives 0.007% (n = 270,000). AID 1868
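Quantitative HTS: GALK 5 nM, ATP 35 uM, galactose 100 uM, 1 h room temperature, then luciferase-based ATP detection.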
TrxR1 substrate – is turned over as a substrate by rat TrxR1; O89049; purified TrxR1 substrate turnover, NADPH consumption readout; Potency, µM (titrated, usually from 114 µM); actives 0.01% (n = 390,000); AID 588456; also: nearly all actives have a fitted effect of over 50% in size
Target sequence (O89049 whole entry, looked up): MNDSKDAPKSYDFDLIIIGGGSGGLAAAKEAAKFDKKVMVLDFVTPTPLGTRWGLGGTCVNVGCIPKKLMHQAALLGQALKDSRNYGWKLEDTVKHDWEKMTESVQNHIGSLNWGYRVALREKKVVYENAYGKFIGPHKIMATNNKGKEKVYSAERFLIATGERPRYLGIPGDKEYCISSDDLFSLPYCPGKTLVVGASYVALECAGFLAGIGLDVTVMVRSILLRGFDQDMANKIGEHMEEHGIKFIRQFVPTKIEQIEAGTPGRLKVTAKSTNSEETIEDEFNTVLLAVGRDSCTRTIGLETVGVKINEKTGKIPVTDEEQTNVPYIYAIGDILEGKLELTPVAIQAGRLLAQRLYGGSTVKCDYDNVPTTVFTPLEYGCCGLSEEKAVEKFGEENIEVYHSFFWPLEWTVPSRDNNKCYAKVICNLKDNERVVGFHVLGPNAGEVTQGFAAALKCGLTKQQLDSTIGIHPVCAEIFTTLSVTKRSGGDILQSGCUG
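Rat TrxR1, dispensed at 90 nM, was prereduced with 400 uM NADPH (final) for 5 min at ~22 deg C, then incubated with compound 15 min before 400 uM selenite. A first-read NADPH fluorescence drop versus no-compound background flagged substrates.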
Six1-Eya2 blk – blocks human Six1 binding to Eya2. AlphaScreen GST-Six1/His-Eya2 binding, biochemical; active compounds read low. actives 0.56% (n = 360,000). AID 651725. Q15475+O00167. activity change, % (no concentration beside the values); in the data active = activity change below about -65%; inconclusive = mostly about -30% to -63%
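Homogeneous AlphaScreen proximity assay pairing GST-Six1 with His-tagged Eya2 (added as 5X mix: 250 nM and 500 nM) in 50 mM Tris pH 8.0, 300 mM NaCl, 1 mM TCEP. Glutathione donor and nickel acceptor beads; 1 h, 37 °C, dark.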
TrxR1 inh – rat TrxR1 inhibition; O89049; recombinant rTrxR1, NADPH fluorescence consumption, selenite substrate; Potency, µM (titrated, usually from 114 µM), actives largely listed as inhibitors; actives 1% (n = 390,000); AID 588453; also: nearly all actives have a fitted effect of over 65% in size
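Rat TrxR1 (90 nM in the dispensed reagent) was pre-reduced with 400 uM NADPH for 5 min at room temperature, then incubated with compound for 15 min. After 400 uM selenite was added, NADPH fluorescence (Ex 340/Em 450 nm) was followed for 8 min.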
CtBP-E1A blk – CtBP/E1A binding inhibition | AlphaScreen GST-E1A/His-CtBP binding, 1536-well; active compounds read low | activity change, % (test concentration not listed) | actives 0.49% (n = 340,000); in the data active = activity change below about -65%; inconclusive = mostly about -30% to -63%
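Steps: dispense buffer (Tris pH 8.0, NaCl 300 mM, TCEP 1 mM, BSA, Tween 20); add 5X protein mix (GST-E1A, His-CtBP, 125 nM each); pin 23 nL compound; 2 h at 37 °C, dark; add 5X beads (50 ug/mL); 1 h; read.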
Eya2 inh – Eya2 (human) phosphatase inhibition. O00167. recombinant Eya2, OMFP fluorescence dephosphorylation (OMFP is methylfluorescein phosphate). Potency, µM (doses to about 76.9 µM), actives largely listed as inhibitors. actives 0.006% (n = 330,000). AID 488837
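Eya2 protein (added as 0.2 uM solution) was preincubated with compound for 10 min at ambient temperature in 50 mM HEPES pH 7.5, 50 mM NaCl, 5 uM MgCl2, 0.05% BSA, 1 mM DTT. OMFP (added at 50 uM) then reacted 10 min; fluorescence read at 485/525 nm.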
Of the large screens only hits and unclear results are named; the others gave an inactive call. Unless noted, calls follow the shape of the dose curve; as a rule, active = well fitted curve in the direction sought with a large enough effect; inconclusive = small, poorly fitted or top-dose-only effect, or another doubt; inactive = no such curve, though single readings can be large; an effect the other way counts as inactive or inconclusive.

COc1ccc(NS(=O)(=O)c2ccc3c(c2)[C@H]2C=CC[C@H]2[C@@H](c2ccc(C(=O)O)cc2)N3)cc1	Six1-Eya2 blk inconclusive, TrxR1 inh inconclusive
S=c1[nH]nc(-c2ccccn2)n1/N=C/c1cccc2ccccc12	Six1-Eya2 blk -67.5, CtBP-E1A blk inconclusive
O=C(CCNc1ccc(Cl)cc1)c1cccs1	TrxR1 inh inconclusive
COc1ccc(NC(=O)/C(Cl)=C(/Cl)S(=O)(=O)Cc2ccccc2)cn1	TrxR1 inh 7.1µM
O=C(CC1Sc2ncnn2C1=O)Nc1ccccc1 (stereo not given)	TrxR1 inh 4.5µM
COC(=O)c1c(N)n(-c2cc(Cl)cc(Cl)c2)c2nc3ccccc3nc12	none (no result: GALK inh, Six1-Eya2 blk, CtBP-E1A blk, Eya2 inh)
CC(=O)O[C@]1(C(C)=O)CC[C@H]2[C@@H]3C[C@H](C)C4=CC(=O)CC[C@]4(C)[C@H]3CC[C@@]21C	none
O=C(CN1CCCC1)N/N=C/c1c(O)ccc2ccccc12	Six1-Eya2 blk -90, CtBP-E1A blk -91
COc1ccc2c(c1)c1c(c(=O)n(Cc3ccccc3)c(=O)n1Cc1ccc(C)cc1)n2C	none (no result: GALK inh, Six1-Eya2 blk, CtBP-E1A blk, Eya2 inh)
CC[N+]1(C)CCC(O)(/C=C/c2ccccc2)C(C(=O)/C=C/c2ccccc2)C1 (stereo not given)	TrxR1 inh 0.32µM (no result: GALK inh, Eya2 inh)
COc1ccc(C(=O)N/N=C/c2cc(Br)ccc2O)cc1OC	Six1-Eya2 blk -68, CtBP-E1A blk -91, Eya2 inh inconclusive
Cc1cc(C)n(CCC(=O)N/N=C/c2c(O)ccc3ccccc23)n1	Six1-Eya2 blk -89 (no result: CtBP-E1A blk)
Cc1cc(C)n2c(Nc3ccc4c(c3)OCCO4)c(-c3ccccn3)nc2n1	Six1-Eya2 blk -89, CtBP-E1A blk inconclusive (no result: GALK inh, TrxR1 substrate, TrxR1 inh, Eya2 inh)
CCOc1ccc(NC(=O)CN2CC(c3ccccc3)CC2=O)cc1 (stereo not given)	none
CCOc1cccc2cc(-c3nnc(NCc4ccco4)s3)c(=O)oc12	TrxR1 inh 7.9µM
CCOc1cc(/C=C2\CCCc3c2nc2ccccc2c3C(=O)O)ccc1OC	TrxR1 inh 79µM, Eya2 inh inconclusive
NC(N)=N/N=C/c1ccc(OCc2ccccc2Cl)cc1	Eya2 inh 35.5µM
O=C(NCc1ccco1)c1cccc2c1C(=O)c1ccc(N3CCC(Cc4ccccc4)CC3)cc1S2(=O)=O	none (no result: GALK inh)
O=C(Nc1ccc2c(c1)OCCO2)c1cccc2nc3ccccc3nc12	Six1-Eya2 blk inconclusive, CtBP-E1A blk -68
Cc1ccc(CNC(=O)c2nnn(Cc3ccc(F)cc3)c2N)cc1	none (no result: GALK inh, Six1-Eya2 blk, CtBP-E1A blk, Eya2 inh)
Cc1ccc2nc(Nc3ccc(C)c(F)c3)c3nncn3c2c1	none (no result: GALK inh, Six1-Eya2 blk, CtBP-E1A blk, Eya2 inh)
Cc1ccc(O)c(/C=N/NC(=O)CN2CCCC2)c1	Six1-Eya2 blk -65 (no result: CtBP-E1A blk)
O=C(Cn1c(=O)n(Cc2ccc3c(c2)OCO3)c(=O)c2oc3ccccc3c21)Nc1ccccc1F	none (no result: GALK inh, Six1-Eya2 blk, CtBP-E1A blk, Eya2 inh)
C/C=C/C=C\C(=O)Nc1cccc(C2=NOC3(C2)C[C@H](C(N)=O)N(C(=O)CC#N)C3)c1 (stereo not given in full)	TrxR1 inh 22µM
Cc1ccc2c(C(=O)CNc3nc(C)c(C)s3)c(C)[nH]c2c1	none (no result: GALK inh, Six1-Eya2 blk, CtBP-E1A blk, Eya2 inh)
Cc1ccc(C2=NN(C(=O)CCl)C(c3ccco3)C2)o1 (stereo not given)	TrxR1 inh 22µM
COC(=O)CSc1nc2c(c(-c3ccco3)c1C#N)CCCC2	TrxR1 inh 16µM
Cc1cc(OCC(=O)Nc2ccc(C(=O)OC3CCCCC3)cc2)ccc1Cl	none (no result: GALK inh, Six1-Eya2 blk, CtBP-E1A blk, Eya2 inh)
Cc1ccccc1/C=N/n1c(-c2ccccn2)n[nH]c1=S	Six1-Eya2 blk -89.7
O=c1c2ccccc2nc(N/N=C/c2c(O)ccc3ccccc23)n1O	Six1-Eya2 blk -90, CtBP-E1A blk -94
CCC(=O)N1CCc2cc(S(=O)(=O)NCCC(=O)Nc3ccc(OC)c(OC)c3)ccc21	none (no result: GALK inh, Six1-Eya2 blk, CtBP-E1A blk, Eya2 inh)
CCCOC(=O)c1cccc(NC(=O)c2c(-c3ccccc3Cl)noc2C)c1	none (no result: GALK inh, Six1-Eya2 blk, CtBP-E1A blk, Eya2 inh)
Cc1cccc(N2C(=O)CC(Sc3ccccc3C(=O)O)C2=O)c1 (stereo not given)	TrxR1 inh 56µM
C/C=C(/C)C(=O)Nc1cccc(C2=NOC3(C2)C[C@@H](C(N)=O)N(C(=O)CCCCC)C3)c1 (stereo not given in full)	none (no result: CtBP-E1A blk)
O=C1/C(=C/c2ccncc2)SC(=S)N1Nc1ccccc1	TrxR1 inh 4.5µM, Eya2 inh inconclusive
CC(=O)c1ccc2c(c1)C1C=CCC1C(c1ccc(S(=O)(=O)N3CCOCC3)cc1)N2 (stereo not given)	TrxR1 inh 50µM
COC(=O)c1ccc(OCC2c3cc(OC)c(OC)cc3CCN2C(=O)Cc2ccccc2)cc1 (stereo not given)	none (no result: GALK inh, Six1-Eya2 blk, CtBP-E1A blk, Eya2 inh)
C#CCOCCOCCOCCNc1nc(N2CCN(C(=O)[C@H](Cc3cc4ccccc4[nH]3)n3cc([C@@H](N)C(C)CC)nn3)CC2)nc(N2CCN(C(=O)[C@H](CCCCN)n3cc([C@@H](N)CO)nn3)CC2)n1 (stereo not given in full)	none (no result: TrxR1 substrate, Six1-Eya2 blk, TrxR1 inh, CtBP-E1A blk)
COc1ccc(NC(=O)c2c(C)oc3ccc(O)c(CN4CCCCCC4)c23)cc1Cl	none (no result: GALK inh, Six1-Eya2 blk, CtBP-E1A blk, Eya2 inh)
O=C(COC(=O)C12CC3CC(CC(C3)C1)C2)NCC1CCCO1 (stereo not given)	none (no result: GALK inh, Six1-Eya2 blk, CtBP-E1A blk, Eya2 inh)
CC(=O)N1CCOc2cc(S(=O)(=O)Nc3cccc(C(F)(F)F)c3)c(Cl)cc21	none (no result: GALK inh, Six1-Eya2 blk, CtBP-E1A blk)
CCc1ccc(/C=C/C(=O)C2C(=O)c3ccccc3C2=O)cc1	none
CCN(CC)CCN(C(=O)CCS(=O)(=O)c1ccccc1)c1nc2cc3c(cc2s1)OCO3	TrxR1 inh 14µM
O=C(C[C@H]1C[C@@H]2c3cc(NC(=O)c4ccc5c(c4)OCO5)ccc3O[C@@H]2[C@H](CO)O1)NCc1cc(F)ccc1F	Six1-Eya2 blk -69.6, CtBP-E1A blk -67.3 (no result: GALK inh, TrxR1 substrate, TrxR1 inh, Eya2 inh)
C#CCOCCOCCOCCNc1nc(N2CCN(C(=O)C([C@@H](C)CC)n3cc(C(N)COC(=O)C(F)(F)F)nn3)CC2)nc(N2CCN(C(=O)[C@H](CCCCN)n3cc(C(N)[C@H](C)CC)nn3)CC2)n1 (stereo not given in full)	TrxR1 inh 50.1µM (no result: GALK inh, Eya2 inh)
Cc1ccc(OCC(=O)N/N=C/C=C/c2ccco2)cc1C	TrxR1 inh 39.8µM
Cc1cc(Nc2ccccc2Cl)n2nc(-c3ccco3)nc2n1	none (no result: GALK inh, Six1-Eya2 blk, CtBP-E1A blk, Eya2 inh)
C/C=C/C=C\C(=O)Nc1cccc(C2=NOC3(C2)C[C@@H](C(N)=O)N(C(=O)/C(C)=C/C)C3)c1 (stereo not given in full)	TrxR1 inh 11µM
CCOc1ccc(OCC)c(NS(=O)(=O)c2cc(-c3onc(C)c3C)ccc2OC)c1	none (no result: GALK inh, Six1-Eya2 blk, CtBP-E1A blk, Eya2 inh)
